Compound activity: PubChem, National Center for Advancing Translational Sciences (NCATS)
Sampled rows, rich in hits. Any-hit rate of the full collection: about 3.8%.
Nrf2 block – Nrf2 pathway inhibition. A549 ARE-Fluc reporter, luciferase luminescence, 18-24 h. Potency, µM (top dose mostly 46 µM), inactives show at the top dose activity change, negative = inhibition, most hits filed as inhibitors. actives 2.1% (n = 360,000); note: % is set by controls: 0 for no effect and ±100 for the full control effect; nearly all actives have a fitted effect of over 60% in size
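Reporter: ARE-Fluc in A549. Exposure: 18-24 h, 37 °C, 5% CO2, 5% FBS OPTI-MEM. Readouts: fluorescent cytotoxicity (CellTiter-Fluor), then luminescent Nrf2 signal after BugLite.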
TGFb inhibitor – TGF-b pathway inhibition; HepG2 CAGA-GFP TGF-b/SMAD3 reporter, GFP fluorescence, 18 h; TGF-beta stimulated, 500 pg/mL final; Potency, µM (highest dose often 46.1 µM), inactives show at the top dose activity, negative = inhibition, hits mostly inhibitors; actives 1.2% (n = 410,000); AID 588855; note: % is set by controls: 0 for no effect and ±100 for the full control effect; nearly all actives have a fitted effect of over 65% in size
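HEPG2 CAGA-GFP, 1000 cells/well; 2 h settle, 37 C; cpd via pin tool; TGF-b 500 pg/mL final; 18 h, 37 C; GFP imaging ex488/em500-530; %Activity normalised to -TGF-b and +DMSO controls; CRC fit, curve class.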
ATXN2 expr inh – inhibitors of ATXN2 expression; actives 0.72% (n = 360,000); Potency, µM (doses to about 57 µM), for the others: top-dose activity change, negative = inhibition, most hits filed as inhibitors; HEK-293 ATXN2-luciferase reporter, luminescence, 24 h; AID 1745845; note: % is set by controls: 0 for no effect and ±100 for the full control effect; nearly all actives have a fitted effect of over 55% in size
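qHTS (up to 57 uM final) was run with 24 h compound exposure of reporter cells at 37 °C. Each well was multiplexed: SteadyGlo luminescence measured ATXN2-luciferase expression after a fluorogenic Gly-Phe-AFC viability readout (25 uM final).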
A549 tox-1 – kills or reduces viability of A549 cells in Nrf2 counter-screen | actives 0.16% (n = 390,000) | A549 ARE-Fluc cells, CellTiter-Fluor viability, 18-24 h | AID 504648 | Potency, µM (highest dose often 46 µM), for inactives: at the highest dose activity change, negative = cytotoxicity, hits mostly inhibitors; note: % is set by controls: 0 for no effect and ±100 for the full control effect
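Cytotoxicity counterscreen: CellTiter-Fluor fluorescence was measured in A549 ARE_Fluc cells after 18-24 h of compound exposure in a concentration series. The subsequent BugLite luminescent read reports ARE-luciferase activity.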
HepG2 viability – HepG2 cytotoxicity, counter-screen for TGF-b inhibitors | AID 588856 | HepG2 CAGA-GFP viability, ATP luminescence, 18 h | actives 0.76% (n = 410,000) | Potency, µM (series often up to 46.1 µM), for the others: at the top dose activity change, negative = cytotoxicity, usual class: cytotoxic
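CellTiter-Glo luminescence gave cytotoxicity after 18 hours at 37 degrees C. The cells were HepG2 CAGA-GFP in 1% FBS DMEM, stimulated with 500 pg/mL TGF-beta after compound addition. %Activity was normalised to no-cell wells (complete cell-killing) and DMSO (no toxicity), and curves were fitted and classified.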
ATXN viability – viability counter-screen for ATXN expression inhibitors. S2 cells (HEK-293 line with an ATXN2-luciferase reporter) viability, CellTiter-Fluor protease fluorescence, 24 h. Potency, µM (series often up to 56.7 µM), usual class: cytotoxic. actives 0.49% (n = 400,000); note: nearly all actives have a fitted effect of over 40% in size
FLuc counter 3 – blocks purified firefly luciferase in Nrf2 counterscreen; shares compounds with Nrf2 block; purified firefly luciferase, luminescence inhibition; Potency, µM (titrated, usually from 57.5 µM), for the others: at the highest dose activity change, negative = inhibition, usual class: inhibitors; actives 4% (n = 1,400); AID 720522; note: % is set by controls: 0 for no effect and ±100 for the full control effect; nearly all actives have a fitted effect of over 65% in size
Target sequence (P08659 whole entry, looked up): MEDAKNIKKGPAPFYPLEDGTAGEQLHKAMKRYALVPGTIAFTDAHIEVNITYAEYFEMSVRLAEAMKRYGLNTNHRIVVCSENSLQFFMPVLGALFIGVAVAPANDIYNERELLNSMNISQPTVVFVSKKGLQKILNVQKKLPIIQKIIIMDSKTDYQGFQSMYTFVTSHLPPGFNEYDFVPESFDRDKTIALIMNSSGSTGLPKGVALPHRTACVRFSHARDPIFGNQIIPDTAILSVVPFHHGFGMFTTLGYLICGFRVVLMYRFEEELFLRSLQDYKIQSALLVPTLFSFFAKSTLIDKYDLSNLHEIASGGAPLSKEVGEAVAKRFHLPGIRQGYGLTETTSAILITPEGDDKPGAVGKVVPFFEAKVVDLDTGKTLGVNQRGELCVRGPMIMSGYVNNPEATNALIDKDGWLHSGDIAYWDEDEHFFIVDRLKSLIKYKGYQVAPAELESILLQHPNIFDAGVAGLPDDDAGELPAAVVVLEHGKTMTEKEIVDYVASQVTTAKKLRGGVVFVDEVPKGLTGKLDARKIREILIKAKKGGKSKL
A549 tox-2 – counter-screen for Nrf2 inhibitors: cytotoxicity in A549 ARE cells | shares compounds with Nrf2 block | A549 ARE-Fluc cells, cytotoxicity counterscreen | Potency, µM (top dose mostly 46.1 µM), for inactives: at the highest dose activity change, negative = cytotoxicity, hits mostly inhibitors | actives 2% (n = 1,400) | AID 720523;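 note: cells exposed to compounds for 18 to 24 hours; % is set by controls: 0 for no effect and ±100 for the full control effect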
ARE-Fluc inh – confirmation of Nrf2 inhibitors in A549 ARE reporter cells; shares compounds with Nrf2 block; Potency, µM (doses to about 46.1 µM), for inactives: at the top dose activity change, negative = inhibition, hits mostly inhibitors; A549 ARE-firefly luciferase reporter, luminescence; AID 720524; actives 74% (n = 1,400); note: % is set by controls: 0 for no effect and ±100 for the full control effect; nearly all actives have a fitted effect of over 65% in size
* marks the source's active call; other numbers are inactive results; i = inactive; ? = inconclusive; . = no result given; ! = a repeat was not active. Calls come from the whole dose curve; as a rule, active = well fitted curve in the direction sought with a large enough effect; inconclusive = small, poorly fitted or top-dose-only effect, or another doubt; inactive = no such curve, though single readings can be large; an effect the other way counts as inactive or inconclusive. Potency is the fitted concentration of half-maximal effect.

SMILES	Nrf2 block	TGFb inhibitor	ATXN2 expr inh	A549 tox-1	HepG2 viability	ATXN viability	FLuc counter 3	A549 tox-2	ARE-Fluc inh
C[n+]1ccc(-c2ccccc2)c2ccccc21	1.5µM*	?	-14%	-15%	-18%	?	0%	-1%	.
C1=CC(Cc2cncs2)c2ccccc21 (configuration not stated)	8%	0%	6%	0%	2%	i	.	.	.
COC(COC(N)=O)C1=C(N2CC2)C(=O)C(C)=C(N2CC2)C1=O (configuration not stated)	2.1µM*	?	3.5µM*	10µM*	-89%	?	-2%	-11%	0.058µM*
CC1OC(O[C@H]2C[C@@H](O)[C@]3(CO)[C@H]4[C@H](O)C[C@]5(C)[C@@H](C6=CC(=O)OC6)CC[C@]5(O)[C@@H]4CC[C@]3(O)C2)C(O)C(O)C1O (some centres not stated)	.	0.56µM*	.	.	-51%	.	4%	?	0.037µM*
CC(=NNC(=S)N1CC2CCC(CC2)C1)c1nccs1	1.5µM*	?	-52%	?	-28%	?	19µM*	?	2.9µM*
CC12CC(=O)C3C(CCC4CC(=O)C=CC43C)C1CCC2=O (configuration not stated)	3.3µM*	23%	-3%	-12%	0%	?	2%	-15%	2.6µM*
CC(=O)OC1CC[C@]2(C#N)[C@H]3CC[C@]4(C)[C@H](C5C=CC(=O)O5)CCC4(O)C3CCC2(O)C1 (some centres not stated)	5.2µM*	-26%	.	-15%	10µM*	?	-2%	?	6.5µM*
COc1cc2c(cc1OC)C1C(=O)c3ccc4c(c3OC1CO2)CC(C(C)C)O4 (configuration not stated)	0.092µM*	?	?	-7%	-24%	i	-1%	-16%	0.058µM*
C=C1C(=O)O[C@@H]2C[C@@H](C)[C@@H]3C=CC(=O)[C@@]3(C)[C@@H](OC(=O)CC(=O)O[C@H]3[C@@H]4C(=C)C(=O)O[C@@H]4C[C@@H](C)[C@@H]4C=CC(=O)[C@]43C)[C@H]12	2.6µM*	0.25µM*	0.32µM*	15µM*	0.56µM*	.	?	2.9µM*	2.1µM*
CN1CCN(CC(=O)Nc2ccc(Cl)cc2C(=O)c2ccccc2)CC1	-1%	18%	-5%	-1%	-22%	i	.	.	.
NC(Cc1ccccc1)c1csc(Nc2ccccn2)n1 (configuration not stated)	.	?	-21%	.	-37%	?	.	.	.
CN1CC=C(c2c[nH]c3ccccc23)CC1	1.8µM*	?	-6%	?	-29%	i	1%	-11%	16µM*
CCOc1ccc2nc(N=Nc3c(O)[nH]c(=O)[nH]c3=O)sc2c1	-1%	0%	2%	?	1%	?	.	.	.
CC(Cc1ccccc1)/[N+]([O-])=C\c1ccc(C(F)(F)F)cc1 (configuration not stated)	?	1%	12%	16%	9%	i	.	.	.
O=C(CCCCl)c1ccc(F)cc1	.	.	16%	.	.	i	.	.	.
Nc1c(C(=O)Nc2ccc(Cl)c(C(F)(F)F)c2)sc2nc3c(cc12)N1CCC3CC1	6.5µM*	?	.	-23%	-56%	.	-17%	?	7.3µM*
COC(=O)C12OCC34C(CC5C(C)=C(O)C(=O)CC5(C)C3C(O)C1O)OC(=O)C(OC(=O)/C=C(\C)C(C)C)C24 (configuration not stated)	0.058µM*	-22%	-63%	0.29µM*	14%	?	0%	-12%	1.2µM*
O=c1[nH]c2ccccc2n1C1CCN(C(c2cccc3ccccc23)c2nnnn2-c2ccc3c(c2)OCCO3)CC1 (configuration not stated)	.	?	-22%	.	-13%	?	.	.	.
Cc1ccc(Cl)cc1NC(=O)Cn1c(=O)oc2cc(S(=O)(=O)N3CCCC3)ccc21	-12%	.	.	1%	-38%	.	.	.	.
Cc1ccc(NC(=O)N2CC2)cc1NC(=O)N1CC1	?	-2%	3%	2%	0%	i	.	.	.
CCOC(=O)CNC(=O)N1Cc2cc(-c3ccc(OC)cc3)ccc2-n2nncc2C1	.	-7%	1%	.	0%	i	.	.	.
Cc1cc(C)cc(NC(=O)CN2C(=O)CN=C(c3ccccc3)c3cc(Cl)ccc32)c1	.	?	.	?	-46%	.	.	.	.
N#Cc1cc2c(nc1SCC(=O)Nc1ccc(C(F)(F)F)cc1)C1CCN2CC1	8.2µM*	?	.	-11%	-35%	.	1%	-3%	12µM*
NC(=O)c1ncn([C@@H]2O[C@H](CO)[C@@H](O)[C@H]2O)n1	?	10%	8%	-7%	0%	i	.	.	.
C=C1C/C(=C\C)C(=O)O[C@@H]2CCN3CC=C(COC(=O)[C@@]1(C)O)[C@H]23	.	.	.	.	.	i	.	.	.
CCOC(=O)Nc1ccc(NCc2ccc(F)cc2)cc1N	.	.	-7%	.	.	.	.	.	.
CCC(C)C1NC(=O)C(NC(=O)C(CC(C)C)N(C)C(=O)C2CCCN2C(=O)C(C)O)C(C)OC(=O)C(Cc2ccc(OC)cc2)N(C)C(=O)C2CCCN2C(=O)C(CC(C)C)NC(=O)[C@H](C)C(=O)[C@H](C(C)C)OC(=O)CC1O (some centres not stated)	0.0073µM*	-104%	?	0.037µM*	-2%	0.013µM*	2%	?	0.01µM*
O=S1(=O)N(Cc2ccccc2)CCCN1Cc1ccc(F)cc1Cl	?	-12%	.	3%	-30%	.	.	.	.
C[C@H]1[C@@H](OS(=O)(=O)O)C[C@@H]2C[C@H]([C@@H](O)c3cc(=O)[nH]c(=O)[nH]3)NC3=NC[C@H]1N32	0.65µM*	2.5µM*	10µM*	-29%	-8%	i	2%	.	0.23µM*
CCCCCCC[n+]1ccc(-c2cc[n+](CCCCCCC)cc2)cc1	2.6µM*	-8%	-16%	-23%	-40%	i	-8%	-22%	8.2µM*
